# Where “and” joins values, the source holds several entries; their conditions need not be identical. Identical values can stand only once. Inconclusive results are not listed. Where a call stands in place of a potency, no number is given. Calls of active or inactive are those of the source. Calls follow the shape of the dose curve; as a rule, active = well fitted cell-killing curve with a large enough effect in the repeat runs; inconclusive = weak or mixed curves, or effect the other way; inactive = flat fitted curve, though single readings scatter.
# Assay: cAMP Responsive Elements (CRE) small molecule agonists, cell-based qHTS assay: qHTS cell viability counter screen (AID 2060914); also: nearly all actives have a fitted effect of over 50% in size
# Conditions: CRE-bla HEK293T viability, CellTiter-Glo luminescence, 5 h; series mostly up to 92.4 µM
# How it was run: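 Cytotoxicity was measured as ATP luminescence (CellTiter-Glo, 30 min at room temperature) in the same wells as the CRE-bla FRET read-out. HEK293T CRE-bla cells had 3 h compound exposure at 37C/5% CO2.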
# Potency is read from the fitted curve at half-maximal effect.
row,Compound,Potency
1,CC(C)c1ccc(OP(=O)(Oc2ccc(C(C)C)cc2)Oc2ccc(C(C)C)cc2)cc1,inactive
2,CCCOCC(=Nc1ccc(Cl)cc1C(F)(F)F)n1ccnc1,inactive
3,C=CC(N)=O,inactive
4,CCCCCCCCCCn1cc[n+](C)c1,inactive
5,O=S1(=O)OCC2C(CO1)C1(Cl)C(Cl)=C(Cl)C2(Cl)C1(Cl)Cl (stereo not given),inactive
6,ClCBr,inactive
7,Oc1ccc(Cl)c(Cl)c1Cl,inactive
8,CCOP(=S)(NC(C)C)Oc1ccccc1C(=O)OC(C)C (stereo not given),inactive
9,c1ccc2c(c1)Sc1ccccc1N2CC1CN2CCC1CC2 (stereo not given),inactive
10,CCCCc1ccc(O)cc1,inactive
11,C=Cc1cccc(CCl)c1,inactive
12,NNC(=S)NN,inactive
13,[O-][Br+2]([O-])O,inactive
14,CC[n+]1c(-c2ccccc2)c2cc(N)ccc2c2ccc(N)cc21,inactive
15,O=c1[nH]c(=O)n(Cl)c(=O)n1Cl,inactive
16,CN(C)c1ccc(N(C)C)cc1,inactive
17,[O]=[Cr][O][Cr]=[O],inactive
18,O=C(Cl)OCCOCCOC(=O)Cl,inactive
19,Oc1c(Br)c(Br)c(Br)c(Br)c1Br,inactive
20,[Cd+2].[Cl-].[Cl-],inactive

row,Compound,Potency
1,CCCCCCCCCl,inactive
2,CCOP(=S)(OCC)SCSP(=S)(OCC)OCC,inactive
3,CC(C)(C)C(O)/C(=C\c1ccc(Cl)cc1Cl)n1cncn1 (stereo not given),inactive
4,Oc1cc(Cl)c(Cl)c(Cl)c1Cl,inactive
5,CSc1nnc(C(C)(C)C)c(=O)n1N,inactive
6,C1CN2CCN1CC2,inactive
7,CN(C)C(=S)SSC(=S)N(C)C,12 µM (active) and 27.3 µM (active) and 16.8 µM (active)
8,CCCCN(CC)C(=O)SCCC,inactive
9,CCCSP(=O)(OCC)SCCC,inactive
10,O=C(O)C(Br)CBr (stereo not given),inactive
11,Nc1ccc([N+](=O)[O-])cc1Cl,inactive
12,CCC1(C2=NCCN2)Cc2ccccc2O1 (stereo not given),inactive
13,COc1cccc2c1cc([N+](=O)[O-])c1c(C(=O)O)cc3c(c12)OCO3,inactive
14,Oc1ccc(I)cc1,inactive
15,C=C(C)[C@H]1CN[C@H](C(=O)O)[C@H]1CC(=O)O,inactive
16,CCO/N=C(\CC)C1=C(O)CC(c2c(C)cc(C)cc2C)CC1=O (stereo not given),inactive
17,CCCCCCCCn1cc[n+](C)c1,inactive
18,Nn1cnnc1,inactive
19,O=C1NCN(c2ccccc2)C12CCN(CCCOc1ccc(F)cc1)CC2,inactive
20,N#Cc1cccnc1,inactive

# — PubChem BioAssay (Tox21)
